Source: PubChem
This is one part of a sample in which hits are shown more often than they occur.
aSyn tox rescue – rescues yeast growth from alpha-synuclein toxicity; S. cerevisiae alpha-synuclein toxicity rescue, BacTiter-Glo growth, 24 h; Potency, µM (top dose mostly 46.1 µM), most hits filed as activators; 94,000 tested, 0.02% active; AID 1347070; active = well fitted activation curve with a large enough effect; note: 0% is about no effect
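Growth restoration measured by BacTiter-Glo luminescence after 24 hr at 30 deg C; alpha-synuclein yeast, raffinose-pregrown to mid-log, were added at OD600=0.02 in galactose medium onto pinned compounds.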
Numbers without * were called inactive; i = inactive. Potency is the fitted concentration of half-maximal effect.

SMILES	aSyn tox rescue
Cc1ccc(-c2c(C(=O)N3CCN(c4cccc(C)c4)C(C)C3)oc(=O)c3ccccc23)cc1 (centres undefined)	i
CCC1CN(C(=O)N2CCC(C(=O)NCCc3cc(OC)ccc3OC)CC2)c2ccccc2O1 (centres undefined)	i
Cc1ccc2oc(=O)c3cc(C(=O)NCc4ccc(Cl)cc4)sc3c2c1	i
CCOC(=O)N1CCN(Cc2nc3cc(NC(=O)c4ccc([N+](=O)[O-])cc4)ccc3n2C(C)C)CC1	i
CCOC(=O)N1CCc2c(sc(NCc3cccc(F)c3)c2C(=O)Nc2ccc(OC)cc2OC)C1	i
CC(C)CCN(Cc1ccco1)C(=O)c1cc2c(Cl)nc3ccccc3c2s1	i
Cc1ccccc1OCc1nc2c3cnn(-c4cccc(F)c4)c3ncn2n1	i
Cc1ccc(NC(=O)c2ccc(CN3CC(=O)N4CCCCC4C3=O)cc2)cc1C (centres undefined)	i
CCN1CCOC(=O)C1CC(=O)Nc1ccc(Br)cc1 (centres undefined)	i
COc1ccc(C2=C(C)C(N3CCC(C(=O)Nc4cc(C)ccc4C)CC3)=NS2(=O)=O)cc1	i
Cc1ccc(CNC(=O)c2cc3c(=O)oc4ccc(C)cc4c3s2)cc1	i
Cc1cccc2sc(N(Cc3cccnc3)C(=O)CCc3ccccc3)nc12	i
COc1ccccc1CNC(=O)C1CCCN(c2nnc(-n3c(C)ccc3C)s2)C1 (centres undefined)	i
Cc1ccc2nc(-c3cccc(NC(=O)CSc4ccc(Cl)cc4)c3)oc2c1	i
Cc1cccc2sc(N(Cc3cccnc3)C(=O)Cc3ccccc3)nc12	10µM*
COc1ccc(CNc2oc(/C=C/c3cc(OC)c(OC)c(OC)c3)nc2C#N)cc1	i
CCN(CCCNC(=O)c1cc2c(=O)[nH]c3ccc(C)cc3c2s1)Cc1ccccc1	i
Cc1nc2scc(C)n2c(=O)c1S(=O)(=O)Nc1cccc(O)c1	i
CCN(c1ccccc1)c1ncnc2c1cnn2-c1ccc(OC)cc1	i
CCCCN(C)CCNC(=O)C1CCN(c2nc3ccc(CC)cc3s2)CC1	i
CCc1ccccc1NC(=O)Cn1c(=O)n(CCc2ccccc2)c(=O)c2sc3ccccc3c21	i
COc1cc(NC(=O)c2ccc(NC(=O)N3CCSc4ncccc43)cc2)cc(OC)c1	i
COc1ccc(NC(=O)C(NC(=O)/C=C\c2ccc3c(c2)OCO3)c2ccccc2)cc1 (centres undefined)	i
Cc1ccc(-c2cc(C(F)(F)F)n3nc(C(=O)Nc4sc5c(c4C#N)CCC(C)C5)cc3n2)cc1 (centres undefined)	i
CCCNC(=O)C1=CC(c2ccc3c(c2)OCO3)=NS(=O)(=O)N1C	i
SMILES	aSyn tox rescue
CS(=O)(=O)Nc1ccc(-c2nc3ccccc3s2)cc1	i
COc1ccc(C(=O)NCCc2sc(-c3cccc(F)c3)nc2C)cc1	i
Cn1c(=O)n(C)c2cc(NS(=O)(=O)c3ccc(C(C)(C)C)cc3)c(NCc3ccccc3)cc21	i
COc1ccccc1NC(=O)CN1C(=O)CC(c2ccc(C)c(C)c2)=Nc2ccccc21	i
COc1ccc(CNC(=O)c2cc3c(=O)n(C)c4ccccc4c3n2C)c(OC)c1	i
Cc1ccc(-c2nc(S(=O)(=O)c3ccc(C)cc3)c(SCC(=O)c3ccccc3)o2)cc1	18µM*
Cc1ccc(-c2onc(C)c2C)cc1S(=O)(=O)Nc1cccc(Cl)c1C	i
O=C(NCCCN1CCN(c2ccc(F)cc2)CC1)c1cc2c(Cl)nc3ccccc3c2s1	i
CC(C)c1ccc2oc(-c3cccc(NC(=O)c4ccc5c(c4)OCCO5)c3)nc2c1	i
Cc1ccccc1Cn1c(SCc2ccc(C(=O)NC(C)c3ccccc3)cc2)nc2ccncc21 (centres undefined)	i
Cc1ccc(C)c(N2CCN(C(=O)C3CCCN(S(=O)(=O)c4ccc5c(c4)oc(=O)n5C)C3)CC2)c1 (centres undefined)	i
CCN1CCc2nc3sc(C(=O)c4ccccc4)c(N)c3cc2C1	i
O=C(CS(=O)(=O)c1cccc2nsnc12)NCc1ccccc1	i
CCCN(CCC)CCCNC(=O)c1cc2c(=O)oc3ccc(C)cc3c2s1	13µM*
CCc1ccccc1NC(=O)N1CCc2c([nH]c3ccccc23)C1c1ccc(C)cc1 (centres undefined)	i
CCN(CC)c1ccc(NC(=O)c2c(C)nn(-c3ccc(F)cc3)c2-n2cccc2)c(C)c1	i
CCCOc1cccc(C(=O)N(Cc2cc(OC)c(OC)c(OC)c2)C2CCS(=O)(=O)C2)c1 (centres undefined)	i
Cc1cccc(-c2nc(CCNC(=O)c3ccccc3Br)cs2)c1	i
COc1ccc2cc(-c3nc4ccc(C(=O)O)cc4[nH]3)c(=O)oc2c1	i
CCOC(=O)c1scc(-c2ccccc2)c1S(=O)(=O)Nc1ccccc1OC	i
CCCc1nnc(NC(=O)c2cc(=O)c3ccccc3o2)s1	i
COCCNC(=O)c1ccccc1NC(=O)c1nsc2ccccc12	i
COc1ccc2c(c1)c1c(c(=O)n(-c3ccccc3C)c(=O)n1CC(N)=O)n2C	i
CCCS(=O)(=O)Nc1cc(-c2cn3cccc(C)c3n2)ccc1C	i
Cc1ccc(N2C(=O)CS(=O)(=O)C23C(=O)N(Cc2ccccc2C)c2ccccc23)cc1Cl (centres undefined)	i
SMILES	aSyn tox rescue
CCS(=O)(=O)N1CCCc2cc(C(=O)Nc3cc([N+](=O)[O-])ccc3C)ccc21	i
COc1cccc(CNS(=O)(=O)c2c(C)nc3scc(C)n3c2=O)c1	i
COc1ccc(CNc2nc3c(-c4ccc(C)cc4)nnn3c3ccccc23)cc1	i
Cc1oc(-c2cccc(Cl)c2)nc1CSCC(=O)NCc1ccccc1Cl	20µM*
CSc1ccc(C2c3[nH]c4ccccc4c3CCN2C(=O)CCc2ccccc2)cc1 (centres undefined)	i
CCc1ccccc1NC(=O)C(=O)NCCCN1CCOCC1	i
O=C(CCSCc1ccc(Cl)cc1)NCc1ccc(F)cc1Cl	i
COC(=O)c1scc(-c2ccccc2)c1S(=O)(=O)Nc1cccc(C)c1C	i
O=C(CCC1CCCC1)N1CCc2c([nH]c3ccccc23)C1c1ccc(F)cc1 (centres undefined)	i
Cc1cc(Br)cc2c1N(Cc1ccccc1OC(C)C)C(=O)C2=O	i
O=C(C1CCC(Cn2c(=O)c3sccc3n(Cc3ccc(F)cc3)c2=O)CC1)N1CCOCC1 (centres undefined)	i
Cc1c(-c2cccc(NC(=O)Nc3ccccc3)c2)nc2ncccn12	i
COc1ccc(-c2nnc(SCC(=O)NC3CCCC3)nc2-c2ccc(OC)c(OC)c2)cc1OC	i
CCOC(=O)c1cccc(NC(=O)CCc2c(C)nn(-c3ccc(N4CCCCC4)nn3)c2C)c1	i
COC(=O)c1ccccc1NC(=O)c1ccc2c(c1)CCN2S(C)(=O)=O	i
O=S(=O)(/C(=C/c1ccc(C(F)(F)F)cc1)c1nc2ccccc2[nH]1)c1ccccc1	i
COc1ccc(C(=O)N2CCN(c3nc4c(C)c(Cl)ccc4s3)CC2)c(OC)c1	16µM*
CSc1ccc(CCNC(=O)C(C)n2nc(C)c3sc4ccccc4c3c2=O)cc1 (centres undefined)	i
CCCCNC(=O)CCCn1c(=O)c2ccccc2n(Cc2cccc(Cl)c2)c1=O	i
Cc1ccc(CCNC(=O)CCCn2c(=O)c3cccn3c3ccc(F)cc32)cc1	i
COc1ccccc1C(=O)Nc1cccc(OCc2cc(=O)n3ccccc3n2)c1	i
